# Compounds with a hit are over-represented: about 4.1% of the library has one in this group of screens.
# KLF5 inhibitor: KLF5 expression inhibitors, primary screen, DLD-1 cells, luminescence; DLD-1 KLF5 promoter-luciferase reporter; inhibition, % at 5 µM; 0.23% of 290,000 active; AID 1700, 2009;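 active means inhibition above a per-plate limit of that plate's mean compound inhibition plus 3 SD, cut at about 60% in these data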;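 further: 0% = DMSO wells and 100% = LY294002 at 200 µM; higher means less KLF5 promoter-driven luciferase light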
# 697 NFkB inh: inhibitors of PMA/ionomycin-induced NF-kB reporter, 697 cells, primary screen, B-cell NF-kB inhibitor project, cell-based, luminescence, uHTS. 697 B-cell NF-kB luciferase reporter, 16 h. inhibition, % at 4 µM. 0.33% of 330,000 active; in the data active means inhibition above about 35%
# Mdm2-MdmX inh: inhibitors of human Mdm2-MdmX association, primary screen, cell-based, luminescence, split luciferase, SaOS-2, uHTS; Protein Mdm4 (Homo sapiens) + E3 ubiquitin-protein ligase Mdm2 (Homo sapiens), …; SaOS-2 split-luciferase Mdm2/MdmX complementation; inhibition, % at 8 µM; 3% of 330,000 active; AID 485346, 2010;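 active means inhibition of at least 50% at 8 µM in the primary screen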
# Target sequence (O15151 whole entry, looked up): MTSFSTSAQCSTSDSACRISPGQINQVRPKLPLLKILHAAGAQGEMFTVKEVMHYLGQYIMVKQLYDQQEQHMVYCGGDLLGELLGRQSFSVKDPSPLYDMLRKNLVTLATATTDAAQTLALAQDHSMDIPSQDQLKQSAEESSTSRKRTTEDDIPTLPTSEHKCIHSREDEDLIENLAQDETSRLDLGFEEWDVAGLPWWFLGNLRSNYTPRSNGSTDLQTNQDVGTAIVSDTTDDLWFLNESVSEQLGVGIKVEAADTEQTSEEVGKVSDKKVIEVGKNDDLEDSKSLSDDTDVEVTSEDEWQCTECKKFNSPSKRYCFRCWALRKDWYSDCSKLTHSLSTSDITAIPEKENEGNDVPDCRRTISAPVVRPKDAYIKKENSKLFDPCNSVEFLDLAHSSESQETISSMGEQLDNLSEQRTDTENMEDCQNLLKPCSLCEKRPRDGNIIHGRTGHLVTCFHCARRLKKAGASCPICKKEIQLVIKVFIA
# Target sequence (Q00987 whole entry, looked up): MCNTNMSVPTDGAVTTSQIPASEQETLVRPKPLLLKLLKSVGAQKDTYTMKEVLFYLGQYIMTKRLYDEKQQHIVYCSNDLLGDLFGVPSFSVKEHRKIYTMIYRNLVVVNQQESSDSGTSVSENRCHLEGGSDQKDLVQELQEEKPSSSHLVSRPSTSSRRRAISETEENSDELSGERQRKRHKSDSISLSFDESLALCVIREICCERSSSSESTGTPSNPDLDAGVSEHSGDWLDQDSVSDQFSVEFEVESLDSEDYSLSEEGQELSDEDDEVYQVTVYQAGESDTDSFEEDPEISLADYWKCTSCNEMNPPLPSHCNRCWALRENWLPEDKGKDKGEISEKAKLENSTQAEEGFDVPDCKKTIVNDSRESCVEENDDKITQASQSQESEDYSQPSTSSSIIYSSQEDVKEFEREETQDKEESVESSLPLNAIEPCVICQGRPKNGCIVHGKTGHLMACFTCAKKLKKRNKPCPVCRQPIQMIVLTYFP
# Jurkat NFkB inh: inhibitors of induced NF-kB luciferase reporter, primary screen, TCR NF-kB activation inhibitor project, cell-based, luminescence, uHTS | Jurkat, PMA/ionomycin-induced NF-kB luciferase reporter | inhibition, % at 4 µM | 0.53% of 330,000 active | AID 435003, 2010; in the data active means inhibition above about 50%
# aSyn 5UTR inh: MLPCN primary screen, SNCA 5' untranslated region | alpha-synuclein 5'UTR reporter, inhibitor activity | inhibition, % (tested at 7.5 µM) | 0.82% of 300,000 active | AID 1813, 2009; in the data active means inhibition above about 60%;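 further: H4 neuroglioblastoma cells stably carrying SNCA 5'UTR luciferase fusion; 0% = DMSO wells and 100% = positive control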
# Gli-Sufu antag: Gli-Sufu pathway antagonists, primary screen, luciferase luminescence, Sufu-KO-LIGHT cells, uHTS | AID 588413, 2011 | Sufu-KO-LIGHT fibroblasts, Gli luciferase reporter luminescence | inhibition, % at 5 µM | 0.74% of 340,000 active;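 active means inhibition above about 55%, limit read from the data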;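 further: 0% = DMSO-treated cells and 100% = wells with medium but no cells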
# Gli-Sufu confirm: Gli-SUFU pathway antagonists, confirmation, single concentration, luciferase luminescence, Sufu-KO-LIGHT cells; AID 602428, 2012; shares compounds with Gli-Sufu antag; 40% of 2,500 active; inhibition, % at 5 µM; Gli luciferase reporter;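 active means mean inhibition at 5 µM reaching about 45%, limit read from the data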;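 further: plate controls were DMSO-treated cells for no effect and wells lacking cells for full effect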
# Gli cytotox: cytotoxicity in Sufu-KO-LIGHT cells, confirmation, cytotoxicity control for Gli-SUFU antagonist project, cell-based, ATP luminescence, single concentration. shares compounds with Gli-Sufu antag. cytotoxicity, % at 5 µM. 32% of 2,500 active. AID 651994, 2013;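 active means mean cytotoxicity at 5 µM above about 25%, limit read from the data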;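 further: cells exposed to compound overnight for roughly 16 to 18 hours; plate controls were DMSO wells with cells for no effect and medium without cells for full effect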
# Wnt3a counter: Wnt3a reporter signal inhibition, confirmation, counter-screen for Gli-SUFU antagonist project, Wnt-LIGHT cells, luminescence, single concentration | shares compounds with Gli-Sufu antag | Wnt3a-driven luciferase reporter | inhibition, % at 6.25 µM | 20% of 2,500 active | AID 651995, 2013;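 active means mean inhibition above about 25%, limit read from the data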
# The depositor's hits bear a star; . = no result shown.
SMILES,KLF5 inhibitor,697 NFkB inh,Mdm2-MdmX inh,Jurkat NFkB inh,aSyn 5UTR inh,Gli-Sufu antag,Gli-Sufu confirm,Gli cytotox,Wnt3a counter
COc1nnc(-c2ccc(N3CCCCC3)c(N)c2)c2ccccc12,-9.4,-58.8,2.2,-13.1,-46.0,52.9,59.4*,19.3,-36.4
CCC(C)NC(=O)Cn1cnc2sc(C)c(S(=O)(=O)N3CCCCC3)c2c1=O (centres undefined),-29.6,13.0,13.7,-10.4,8.3,14.9,.,.,.
COc1ccc(CCNC(=S)NC(=O)c2cc(OC)c(OC)c(OC)c2)cc1OC,-15.3,-6.4,8.9,7.5,1.4,50.1,18.4,8.7,1.6
O=C(OCCCN=C1NS(=O)(=O)c2ccccc21)c1ccc([N+](=O)[O-])cc1,2.8,13.6,11.1,12.6,-5.3,3.1,.,.,.
COCCn1c(SCC(=O)Nc2cc(C)on2)nc2c(c1=O)SCC2,-23.4,-15.1,15.4,7.7,-18.9,51.7,20.4,-4.1,-10.7
CC1(C)C2C/C(=N\O)C(C)(/[N+]([O-])=C/c3cccc([N+](=O)[O-])c3)CC21 (centres undefined),-0.9,-1.9,1.1,7.8,-62.4,25.6,.,.,.
Cc1ccc(NC(=S)Nc2cc(C(=O)O)ccc2N2CC3CC(C2)c2cccc(=O)n2C3)cc1C (centres undefined),14.4,4.7,-12.4,0.3,-60.7,79.0*,-3.9,21.6,-6.8
NS(=O)(=O)c1cccc(NC(=O)COC(=O)CC2CC3CCC2C3)c1 (centres undefined),-18.9,0.5,18.0,-0.8,-5.6,-13.7,.,.,.
CN(CCOc1ccc(Cl)cc1)C(=O)c1cccc(S(=O)(=O)N2CCN(c3ccccc3)CC2)c1,.,.,.,.,.,50.9,57.5*,34.1*,-5.9
O=C(OC(c1ccccc1)c1nccc2ccccc12)c1ccccc1 (centres undefined),.,.,.,.,.,64.6*,78.7*,28.1*,91.6*
COc1cnn(-c2cccc(C)c2)c(=O)c1Cl,-32.4,13.4,22.1,-2.1,-11.6,50.6,23.0,2.8,-32.0
Cc1cc(=O)[nH]c(SCC(=O)Nc2ccc(F)c([N+](=O)[O-])c2)n1,-24.0,-3.3,-5.7,2.1,-33.4,-3.6,.,.,.
CC1CC(C)CN(C(=O)C(C)N2CCN(S(=O)(=O)c3ccc(Br)s3)CC2)C1 (centres undefined),.,3.2,38.7,2.6,.,10.7,.,.,.
Cc1cccc(OCCSc2nc3ccccc3n2CCC(=O)O)c1,-15.3,2.7,10.8,-11.7,6.4,2.7,.,.,.
CC(=O)Nc1ccc2c(c1)C(=O)c1cccc(C(=O)O)c1-2,.,.,.,.,.,-13.6,.,.,.
CC(CCc1ccccc1)NC(=O)C(Cc1ccccc1)NC(N)=O (centres undefined),15.2,-12.8,8.5,-2.2,11.9,-10.2,.,.,.
CC(=O)N1c2ccc(S(=O)(=O)N3CCC(C(=O)N4CCCCC4)CC3)cc2CC1C (centres undefined),-36.0,-9.4,23.0,21.4,-4.5,54.6,49.0*,24.1,-4.5
NS(=O)(=O)c1ccc(CCNCc2ccccc2OCc2ccc(Cl)cc2)cc1,-13.5,-19.8,35.2,21.0,-3.1,50.2,14.6,8.7,-61.2
Cc1cc(-c2n[nH]c(=S)n2/N=C/C(Cl)=C/c2ccccc2)n[nH]1,-30.9,-49.8,20.1,0.1,-164.3,-3.6,.,.,.
CCC(=O)OCCn1c(Br)nc2c1c(=O)[nH]c(=O)n2C,-2.1,10.2,-9.5,6.6,18.7,5.4,.,.,.
COc1ccc(COc2cc(-c3cccc(OC)c3)nc3ccc(NC(=O)c4ccc(Cl)cc4)cc23)cc1,5.0,6.1,28.0,6.4,11.3,3.1,.,.,.
CCOc1ncccc1C(=O)OCC(=O)c1cc(OC)c(OC)c(OC)c1,-15.3,15.1,-17.7,2.2,2.1,9.7,.,.,.
Cc1ccc(S(=O)(=O)NCCC2=CCCCC2)cc1C(N)=O,-38.5,-25.6,10.8,18.5,0.9,58.3*,47.3*,18.6,18.6
O=C1C2C3C=CC(C3)C2C(=O)N1/N=C/c1cn(Cc2ccc(F)cc2)c2ccccc12 (centres undefined),-35.9,0.0,33.0,11.6,42.3,-13.3,.,.,.
c1ccc(CNc2ncnc3c2cnn3-c2ccccc2)cc1,-10.2,-102.8,4.4,25.7,-256.4,-56.2,.,.,.
SMILES,KLF5 inhibitor,697 NFkB inh,Mdm2-MdmX inh,Jurkat NFkB inh,aSyn 5UTR inh,Gli-Sufu antag,Gli-Sufu confirm,Gli cytotox,Wnt3a counter
COc1ccc(/C=N\N2CCN(Cc3ccccc3Cl)CC2)cc1,8.8,2.6,3.3,-2.5,2.5,50.3,12.4,15.7,-26.7
Cc1ccc(CNC(=O)CC2(CC3=NS(=O)(=O)c4ccccc4N3)CCCC2)cc1,-14.6,10.3,0.9,0.1,13.8,3.0,.,.,.
NC(=S)N/N=C/c1ncc(C(F)(F)F)cc1Cl,33.5,-15.7,47.3,-6.6,60.5,52.8,65.2*,28.1*,44.0*
CCOc1ccc(S(=O)(=O)N2CCN(c3ccccc3OC)CC2)c2cccnc12,1.9,9.3,10.7,10.4,23.4,7.9,.,.,.
C[n+]1c(-c2ccccc2)cc2c(=Cc3ccc([N+](=O)[O-])cc3)c3ccccc3n21,.,.,.,.,.,21.6,.,.,.
CCn1c(=NC(=O)CS(=O)(=O)c2ccc(C)cc2)sc2cccc(OC)c21,.,-9.5,10.0,33.0,0.6,68.0*,61.3*,23.0,36.5*
COc1ccc(CC(=O)Nc2cccc(S(=O)(=O)N3CCCCCC3)c2)cc1OC,-29.1,.,.,.,-2.0,52.7,49.4*,25.7*,22.3
N#Cc1c(-c2ccccc2)cc(C2CC2)nc1N,-26.1,-24.1,6.3,-21.4,29.1,50.3,21.6,23.6,-14.5
CCCc1nc(SCC(=O)Nc2cc(C)on2)c2ccccc2n1,6.8,6.5,24.0,-10.0,-17.4,6.0,.,.,.
COc1ccc(CN(C)C(=O)c2cccc(NC(=O)CC3SC(N4CCCCC4)=NC3=O)c2)c(OC)c1 (centres undefined),.,.,.,.,.,65.4*,48.9*,12.8,-4.8
